Experimental data from PubChem BioAssay.
Activity calls are given as the source filed them.

Legend:
[1] = test system: XIP peptide (Xip251-270) binding; experiment: XIP fragment 251-270 binding compounds – biochemical, small-molecule microarray, fluorescence 635/667 nm, 0.1 µg/mL protein, primary screen (AID 1182); details: fluorescent protein binding, 635 nm, higher = more signal, called active from +8 up or from −8 down
[2] = test system: XIP peptide (Xip251-270); experiment: compounds binding XIP fragment 251-270 – biochemical, small-molecule microarray, fluorescence 635/667 nm, 0.5 µg/mL protein, primary screen (AID 1183); details: fluorescence 635 nm, higher = more signal
[3] = blood-stage malaria parasite viability loss – strain 3D7, DAPI fluorescence, 100 nL, primary screen (AID 1184);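 further: parasites grown inside human red blood cells in medium with human serum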; details: P. falciparum 3D7 growth, 3 d, higher = more signal
[4] = molecular target: Homeobox protein Hox-A13 (Mus musculus) (UniProt Q62424); experiment: disruptors of Hoxa13 oligonucleotide interaction – biochemical, fluorescence polarization, labeled oligonucleotide, primary screen (AID 1185); details: Hoxa13:DNA binding, 15 min, higher = more signal, called active from +8 up or from −8 down
Chain of Homeobox protein Hox-A13 (Mus musculus) (Q62424 whole entry, looked up): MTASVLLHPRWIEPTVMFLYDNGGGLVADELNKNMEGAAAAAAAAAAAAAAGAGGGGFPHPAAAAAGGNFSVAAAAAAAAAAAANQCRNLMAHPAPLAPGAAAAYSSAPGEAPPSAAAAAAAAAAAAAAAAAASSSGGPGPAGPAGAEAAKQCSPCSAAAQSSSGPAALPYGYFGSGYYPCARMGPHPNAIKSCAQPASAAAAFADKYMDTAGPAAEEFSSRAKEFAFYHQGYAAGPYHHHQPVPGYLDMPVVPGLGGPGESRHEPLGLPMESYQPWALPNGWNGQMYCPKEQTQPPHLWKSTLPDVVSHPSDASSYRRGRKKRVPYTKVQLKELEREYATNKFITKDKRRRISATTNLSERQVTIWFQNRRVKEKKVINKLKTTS

SMILES | composite z-score [1] | composite z-score [2] | z-score [3] | z-score [4]
CCN1C(=O)[C@H]2[C@H]3[C@H](O)[C@H](O)CC(=NOC[C@@H](O)COCc4ccco4)[C@H]3CC[C@H]2C1=O | 0.386 (inactive) | 0.505 | -0.0786 | 0.366 (inactive)
CC(CCC(=O)OC[C@H]1O[C@H](C#Cc2ccccc2)C=C[C@@H]1Oc1ccc(C)cc1)=NO[C@H](C)c1cn([C@@H]2COC[C@H]2O)nn1 | 0.0435 (inactive) | -0.391 | -0.114 | -4.04 (inactive)
CC(C)(C)N1C(=O)[C@H]2[C@H]3[C@H](O)[C@H](O)CC(=NOC[C@@H](O)COCc4ccco4)[C@H]3CC[C@H]2C1=O | 0.0133 (inactive) | 0.72 | -0.62 | 0.976 (inactive)
O=C1[C@H]2[C@H]3[C@H](O)[C@H](O)CC(=NO[C@@H]4O[C@H](CO)[C@@H](O)[C@H](O)[C@H]4O)[C@H]3CC[C@H]2C(=O)N1c1ccc(F)cc1F | 0.391 (inactive) | 0.502 | -0.652 | -7.01 (inactive)
CC(C)=CCCC(C)=CCON=C1C[C@@H](O)[C@@H](O)[C@@H]2[C@@H]3C(=O)N([C@@H](C)c4ccccc4)C(=O)[C@@H]3CC[C@@H]12 | 0.0439 (inactive) | 0.242 | -0.81 | -1.3 (inactive)
CC(C)=NO[C@H](C)c1cn([C@@H]2COC[C@H]2O)nn1 | 0.496 (inactive) | 0.0358 | 0.672 | 0.141 (inactive)
CCN1C(=O)[C@H]2[C@H]3[C@H](O)[C@H](O)CC(=NO[C@H](C)c4cn([C@H](CO)Cc5ccccc5)nn4)[C@@H]3CC[C@H]2C1=O | 1.66 (inactive) | 0.722 | 1.44 | -2.36 (inactive)
CC(C)CON=C1C[C@@H](O)[C@@H](O)[C@@H]2[C@@H]3C(=O)N(Cc4ccc5c(c4)OCO5)C(=O)[C@@H]3CC[C@@H]12 | -0.263 (inactive) | -0.266 | -0.721 | -0.441 (inactive)
CCc1cc2c(nc1CC)CCN(CCC(C)=NO[C@@H]1O[C@H](COC(C)=O)[C@@H](OC(C)=O)[C@H](OC(C)=O)[C@H]1OC(C)=O)C2 | 2.93 (inactive) | 0.719 | -1.62 | -4.79 (inactive)
CCOC(=O)CCN1C(=O)[C@H]2[C@H]3[C@H](O)[C@H](O)CC(=NNC(=O)OCc4ccccc4)[C@H]3CC[C@H]2C1=O | 0.0983 (inactive) | -0.0907 | -0.873 | -3.59 (inactive)
CC(C)CON=C1C[C@@H](O)[C@@H](O)[C@@H]2[C@@H]3C(=O)N(c4ccc(F)cc4F)C(=O)[C@@H]3CC[C@@H]12 | 0.681 (inactive) | 0.218 | -1.66 | -0.567 (inactive)
CON=C1c2cc(OC)ccc2O[C@H](c2cccc(OC)c2)[C@H]1O | 0.906 (inactive) | 0.464 | 0.924 | -0.365 (inactive)
C[C@@H](c1ccccc1)N1C(=O)[C@H]2[C@H]3[C@H](O)[C@H](O)CC(=NNC(=O)OCc4ccccc4)[C@@H]3CC[C@H]2C1=O | 0.101 (inactive) | 0.209 | 0.556 | 0.963 (inactive)
CCCCOC(OCCCC)C(O)CSc1ccc2ccccc2c1 (stereo not given) | 0.115 (inactive) | 0.198 | 0.609 | -3.85 (inactive)
CC(=O)OC[C@H]1O[C@@H](ON=C(C)CCN2CCCCc3nc(C)c(C)cc32)[C@H](OC(C)=O)[C@@H](OC(C)=O)[C@@H]1OC(C)=O | -0.0733 (inactive) | 0.566 | -0.98 | -3.93 (inactive)
C#CCCCON=C1[C@H]2CCn3c(=O)n([C@@H](CC)c4ccccc4)c(=O)n3[C@H]2[C@H](O)[C@@H]2O[C@H]12 | 0.967 (inactive) | -0.226 | -0.9 | -3.68 (inactive)
CCOC(=O)[C@H](Cc1ccccc1)NC(=O)CCC1CC(OC(=O)NCc2ccc3c(c2)OCO3)CC2(CCCC(COC(=O)NCCOC)O2)O1 (stereo not given in full) | 0.247 (inactive) | 0.515 | -2.09 | -3.78 (inactive)
CCN1C(=O)[C@H]2[C@@H]3C(=CC[C@H]2C1=O)C(=O)[C@H]1O[C@H]1[C@H]3O | -0.529 (inactive) | 0.568 | -1.94 | -6.04 (inactive)
CC(C)=NOC(C)CN1CCCc2nc(C)c(C)cc21 (stereo not given) | 2.19 (inactive) | 0.522 | -0.225 | -8.04 (active)
CCOC(=O)[C@H](Cc1ccccc1)NC(=O)CCC1CC(OC(=O)NCc2cccc3ccccc23)CC2(CCCC(COC(=O)NCCc3ccc(Cl)cc3)O2)O1 (stereo not given in full) | 0.351 (inactive) | 0.568 | -1.93 | -5.98 (inactive)
